# High-throughput results from PubChem BioAssay.
# HDAC3 inh = HDAC3 deacetylase inhibitors, primary screen, biochemical, fluorescence, cell-free homogeneous; recombinant HDAC3, fluorogenic peptide/trypsin coupled; Histone deacetylase 3 (Homo sapiens), O15379; inhibition, % at 8.3 µM; 320,000 tested, 0.15% active; in the data active = inhibition above about 26%, passing the limit was not always enough
# Target sequence (O15379 whole entry, looked up): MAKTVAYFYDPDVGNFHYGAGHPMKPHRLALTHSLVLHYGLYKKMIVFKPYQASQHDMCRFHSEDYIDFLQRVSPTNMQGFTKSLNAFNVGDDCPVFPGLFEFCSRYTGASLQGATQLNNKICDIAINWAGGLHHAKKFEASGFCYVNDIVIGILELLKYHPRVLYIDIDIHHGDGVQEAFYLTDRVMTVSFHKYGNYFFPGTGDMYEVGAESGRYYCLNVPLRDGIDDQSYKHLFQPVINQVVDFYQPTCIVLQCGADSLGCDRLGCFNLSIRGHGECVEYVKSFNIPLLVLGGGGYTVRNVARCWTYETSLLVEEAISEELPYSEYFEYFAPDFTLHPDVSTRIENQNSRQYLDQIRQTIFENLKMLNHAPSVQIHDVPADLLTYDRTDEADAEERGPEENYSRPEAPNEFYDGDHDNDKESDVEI
# ALR inh = inhibitors of human ALR sulfhydryl oxidase, primary screen, biochemical, H2O2 detection, HRP-luminol luminescence, single point; FAD-linked sulfhydryl oxidase ALR (Homo sapiens), P55789; purified ALR, DTT oxidation; inhibition, % (test concentration not listed); 290,000 tested, 3.8% active;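 active = mean replicate inhibition above about 79%, with every replicate also reaching it, limit read from the data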
# Rce1 inhib = yeast Rce1p protease inhibitors, primary screen, biochemical, fluorescence, cell-free homogeneous; yeast membranes, quenched prenylated peptide cleavage fluorescence; calls only; CAAX prenyl protease 2 (Saccharomyces cerevisiae (strain ATCC 204508 / S288c)), Q03530; 290,000 tested, 0.27% active;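 active = fall in fluorescence gain of 50% or more versus controls, with final raw signal at or below 3038400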;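 also: plate controls were neutral control wells for no effect and wells lacking membranes for full effect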
# Efflux pump mplx = inhibitors of Candida efflux pumps in yeast, primary screen, S. cerevisiae, Nile Red, multiplex. S. cerevisiae Candida pump triplex. inhibition, % at 10 µM. 330,000 tested, 0.44% active. AID 485275, 2010;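 active = plate passing quality check with inhibition over a set limit, or well fluorescence over plate mean plus 4 SD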;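 also: Nile Red retained in pooled yeast measured as flow cytometry median fluorescence; 0% = buffer negative control and 100% = Enniatin B positive control; higher means more Nile Red kept so more efflux inhibition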
# GRK2 aptamer HTS = compounds blocking aptamer binding on GRK2 – biochemical, human GRK2, bead flow cytometry, HTS, primary screen. Beta-adrenergic receptor kinase 1 (Homo sapiens), P25098. FAM-aptamer displacement from GRK2. inhibition of aptamer binding, % at 10 µM. 330,000 tested, 0.59% active;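 active = inhibition of aptamer binding above 40%, roughly 3 SD of noise, on plates passing a quality check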;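 also: median bead fluorescence of bound FAM aptamer so fluorescent compounds give negative values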
# Rtt109 HAT inh = inhibitors of C. albicans Rtt109/Vps75 HAT, primary screen, biochemical, ThioGlo CoA-SH fluorescence, plate reader; inhibition, % at 34.9 µM; 330,000 tested, 0.16% active; Histone acetyltransferase RTT109 (Candida albicans (strain SC5314 / ATCC MYA-2876)), …; purified Rtt109/Vps75, 4 h;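 active = inhibition of at least 50% in every replicate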
# Cmpd fluor yeast = counter-screen for efflux pump inhibitors: compound fluorescence. AID 588517. fluorescence ratio to DMSO, % at 10 µM. S. cerevisiae AD/pABC3, flow cytometry. shares compounds with Efflux pump mplx. 1,700 tested, 4% active;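 active = fluorescence ratio to DMSO above its plate's cutoff, the plate mean ratio plus 5 SD, cut at about 210% in these data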;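 also: unstained yeast with no Nile Red so the signal is compound autofluorescence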
# CaMdr1 efflux inh = inhibitors of Candida albicans Mdr1 efflux, confirmation, flow cytometry, singleplex, Cherry Pick1 set; inhibition, % at 10 µM; AID 588518, 2011; shares compounds with Efflux pump mplx; 1,700 tested, 1% active; S. cerevisiae AD/CaMDR1, Nile Red efflux; in the data active = inhibition above about 26%;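 also: 0% = DMSO vehicle and 100% = reference inhibitor; higher means more Nile Red retained so more efflux inhibition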
# Cdr2 pump inh = inhibitors of Candida albicans Cdr2 efflux pump, confirmation, S. cerevisiae AD/CaCDR2, flow cytometry, cherry pick 1, singleplex. shares compounds with Efflux pump mplx. Nile Red retention. Nile Red retention ratio vs DMSO, % at 10 µM. 1,700 tested, 4% active. AID 588520, 2011; in the data active = Nile Red retention ratio vs DMSO above about 190%;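 also: higher ratio means more blocking of Cdr2 efflux of the dye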
# CaCdr1 efflux inh = inhibitors of Candida albicans Cdr1 efflux pump, confirmation, S. cerevisiae AD/CaCDR1, flow cytometry, cherry pick 1, singleplex; Nile Red efflux; shares compounds with Efflux pump mplx; 1,700 tested, 1% active; inhibition, % at 10 µM; AID 588522, 2011;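 active = inhibition above the screen-wide mean plus twice its standard deviation, cut at about 32% in these data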
# The depositor's hits bear a star; i = inactive; . = no result shown; + = active, no number. This is a sample that favours compounds with a hit; in the whole collection about 4.5% have one here.
SMILES,HDAC3 inh,ALR inh,Rce1 inhib,Efflux pump mplx,GRK2 aptamer HTS,Rtt109 HAT inh,Cmpd fluor yeast,CaMdr1 efflux inh,Cdr2 pump inh,CaCdr1 efflux inh
CCN1C(=O)[C@H]2[C@@H](c3ccc(-c4cccc(Cl)c4)cc3)N3CCCC[C@@]3(C(=O)OC)[C@H]2C1=O,10.7,.,i,0.7*,0.0,0.9,97.8,-0.1,118.5,-0.1
O=C(CCNC(=O)c1ccc([N+](=O)[O-])cc1)Nc1ccc(F)cc1F,-0.6,-19.3,i,-0.1,0.0,-2.7,.,.,.,.
OC(COCC1COc2ccccc2O1)CN1CCN(c2ccccc2)CC1 (centres undefined),.,.,i,1.0*,0.0,3.6,101.5,-0.1,97.5,0.0
Clc1ccc(-c2n[nH]c3c2CCC3)cc1Cl,5.3,.,i,0.6*,0.0,-2.3,93.7,0.0,103.6,-0.3
COc1ccc(OCc2cc(C(=O)N(C)C3CCOC3)no2)c(Cl)c1 (centres undefined),-6.2,-1.5,i,0.2,0.0,-4.6,90.1,-0.2,93.5,-0.1
O=c1[nH]c2cc3c(cc2cc1CN(CCO)S(=O)(=O)c1ccccc1)OCCO3,-10.7,-9.8,i,-0.1,8.0,0.5,.,.,.,.
CC(=O)OCCn1c2nc(=O)[nH]c(=O)c-2nc2cc(C)c(C)cc21,3.3,-68.1,i,0.7*,0.0,6.3,121.2,0.1,137.4,0.6
CC(OC(=O)c1nc(Cl)ccc1Cl)C(=O)Nc1ccc2c(c1)OCCO2 (centres undefined),6.4,.,i,0.1,2.0,5.1,.,.,.,.
O=C(CCn1c(=O)c2ccccc2n(Cc2cccc([N+](=O)[O-])c2)c1=O)N1CCc2ccccc2C1,2.0,-4.1,i,12.6*,0.0,59.0*,109.0,0.0,116.6,0.0
Cc1cccc(NC(=O)CS(=O)CC(=O)Nc2cnc3ccccc3c2)c1C (centres undefined),-3.3,-1.9,i,0.0,0.0,5.1,.,.,.,.
COC(=O)/C=c1\sc2ncnn2c1=O,7.9,4.0,i,-0.2,0.0,3.7,.,.,.,.
CC(/C=C/c1ccccc1)=N\Nc1nc(C)cc(C)n1,2.8,1.7,i,5.5*,0.0,2.7,100.2,-0.1,112.0,-0.1
CCOc1cc(/C=C(\CC(=O)O)c2nc3ccccc3s2)ccc1OC,-10.2,4.1,i,0.3,0.0,-7.3,.,.,.,.
O=C(O)C1C2CC3C(OC(=O)C31)C2Cl (centres undefined),2.9,-7.1,i,6.5*,19.0,-3.1,107.9,-0.1,106.0,0.0
COc1ccc(CNC(=O)C(=O)NCC2OCCN2S(=O)(=O)c2ccc(OC)cc2)cc1 (centres undefined),-5.6,.,i,-1.0,1.0,-7.7,101.1,-0.1,98.1,-0.1
O=[N+]([O-])c1ccc(Nc2ccccc2)nc1,-1.3,-1.8,i,30.2*,0.0,3.5,96.2,-0.1,107.2,-0.1
C=CCn1c(SCc2cc(=O)n3ccsc3n2)nc2ccccc2c1=O,2.6,-0.6,i,0.5*,1.0,-1.1,89.9,0.1,100.1,0.2
CC(=O)c1ccc(S(=O)(=O)N(C)CCCC(=O)NCc2ccc3c(c2)OCO3)cc1,.,.,.,.,.,-8.0,.,.,.,.
